Reference: PubChem BioAssay (NCATS)
Inconclusive results are not listed. The source made the active and inactive calls. Calls come from the whole dose curve.

The compounds below were run against Estrogen receptor (Homo sapiens) (UniProt P03372) (assay: qHTS assay for small molecule agonists of estrogen receptor alpha signaling (AID 588514; note: nearly all actives have a fitted effect of over 70% in size)). Details: ER-alpha-UAS-bla HEK293, beta-lactamase ratio, 18 h; series mostly up to 76.8 µM; activation: at the top concentration.
Source text: NIH Chemical Genomics Center [NCGC]
U.S. Environmental Protection Agency [EPA]
National Institutes of Environmental Health Sciences [NIEHS]
National Toxicology Program [NTP]
Estrogen receptor alpha (ER-alpha) is an important member of nuclear hormone receptors. ER-alpha plays important role in breast cancer as well as in other women's health issues. The majority of breast cancers is estrogen receptor (ER) positive and depends on estrogen for growth. There is also growing concern for some of environmental chemicals which may contribute the increasing the incidence of breast cancer. Therefore, it is important to understand the effect of environmental chemicals in ER-alpha signaling pathway.
NCGC Assay Protocol Summary
Using a beta-lactamase reporter-gene under control of the ER response element, a cell-based assay [ER-alpha-UAS-bla GripTiteTM cell-Based Assay from Invitrogen] was used to measure ER-alpha signaling pathway in agonist mode. ER-alpha-UAS-bla-GripTite HEK 293 cells were used with assay medium containing 2% charcoal/dextran treated FBS, 0.1 mM NEAA and 1 mM sodium pyruvate. Cells were cultured in this assay medium overnight in the flasks before the assay. The assay was performed in clear bottom black Greiner 1536-well plates. 17-beta-estradiol was used as a positive control in the screen. Library compounds were measured for their ability to either stimulate the reporter gene activity. Compounds were screened in a titration series in 1536-well format. […] Data was normalized relative to 17-beta-estradiol control (20 nM, 100%), and DMSO only wells (basal, 0%). Concentration-response titration points for each compound were fitted to the Hill equation yielding concentrations of half-maximal stimulation (EC50) and maximal response (efficacy) values.
qHTS protocol for ER-alpha beta-lactamase assay in agonist mode
[Step] [Parameter] [Value] [Description]
1. Reagent; 6 uL; 5000 cells/well
2. Incubation; 37 C for 4 hrs
4. Controls (17-beta-estradiol); 23 nL
- Dose response, start 1uM, 1:3 dilutions with duplicates
- Two columns with 20 and 0.5 nM (final) concentration.
5. Incubation; 37 C for 18 hrs
6. Detection reagent; 1 uL of CCF4-dye
7. Incubation; RT for 2 hrs
8. Detection; Fluorescence; Envision plate reader or Acumen plate reader

Estrogen receptor (Homo sapiens), sequence (P03372 whole entry, looked up): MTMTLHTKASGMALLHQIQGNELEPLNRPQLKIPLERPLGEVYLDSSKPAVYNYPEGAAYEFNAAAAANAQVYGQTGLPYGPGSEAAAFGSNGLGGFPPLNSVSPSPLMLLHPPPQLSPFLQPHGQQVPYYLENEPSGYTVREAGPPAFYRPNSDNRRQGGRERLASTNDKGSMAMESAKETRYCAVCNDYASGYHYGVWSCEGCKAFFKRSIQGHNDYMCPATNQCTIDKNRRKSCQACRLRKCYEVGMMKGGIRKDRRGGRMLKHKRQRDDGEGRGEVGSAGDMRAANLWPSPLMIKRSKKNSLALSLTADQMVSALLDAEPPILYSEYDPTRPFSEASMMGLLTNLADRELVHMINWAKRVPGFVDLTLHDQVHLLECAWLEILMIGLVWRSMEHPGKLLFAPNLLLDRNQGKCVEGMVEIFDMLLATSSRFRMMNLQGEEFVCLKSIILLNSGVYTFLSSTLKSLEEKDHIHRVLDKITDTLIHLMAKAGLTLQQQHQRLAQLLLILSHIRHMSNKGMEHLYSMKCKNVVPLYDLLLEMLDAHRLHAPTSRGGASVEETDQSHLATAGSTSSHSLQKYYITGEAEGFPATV

| Structure (SMILES) | activation | Potency |
| --- | --- | --- |
| CNC(=O)Oc1cccc2ccccc12 | 8.95% (inactive) |  |
| CCNc1nc(Cl)nc(NCC)n1 | -0.942% (inactive) |  |
| CC[n+]1c(-c2ccccc2)c2cc(N)ccc2c2ccc(N)cc21 | 8.78% (inactive) |  |
| COP(=S)(OC)Oc1ccc(Sc2ccc(OP(=S)(OC)OC)cc2)cc1 | 19.6% (inactive) |  |
| Oc1c(Br)cc(Br)cc1Br |  | inactive |
| CCC(=O)O[C@H]1CC[C@H]2[C@@H]3CCC4=CC(=O)CC[C@]4(C)[C@H]3CC[C@]12C |  | 2820 nM (active) |
| Cc1ccc(N=CN(C)C=Nc2ccc(C)cc2C)c(C)c1 | -2.47% (inactive) |  |
| COP(=O)(OC)OC=C(Cl)Cl |  | inactive |
| O=C(CCl)c1ccc(Cl)cc1Cl | -1.88% (inactive) |  |
| N#Cc1nn(-c2c(Cl)cc(C(F)(F)F)cc2Cl)c(N)c1S(=O)C(F)(F)F (stereo not drawn) | -5.33% (inactive) |  |
| CN(C)C(=S)SSC(=S)N(C)C |  | inactive |
| O=C(NC(=O)c1c(F)cccc1F)Nc1cc(Cl)c(OC(F)(F)C(F)C(F)(F)F)cc1Cl (stereo not drawn) | 2.03% (inactive) |  |
| C[C@H]1C(=O)O[C@@H]2CCN3CC=C(COC(=O)[C@](C)(O)[C@]1(C)O)[C@H]23 | 7.77% (inactive) |  |
